This is an account of results in PubChem BioAssay (NCATS).

Results filed as inconclusive are left out. A number with no mark means an inactive call. Calls of active or inactive are those of the source. Calls follow the shape of the dose curve; as a rule, active = well fitted inhibition curve with a large enough effect in the repeat runs; inconclusive = weak or mixed curves; inactive = flat fitted curve, though single readings scatter.
% is scaled to controls: 0 for no effect and ±100 for the full control effect; potency is read from the fitted curve at half-maximal effect.

Sequence of Cytochrome P450 2D6 (Homo sapiens) (P10635 whole entry, looked up): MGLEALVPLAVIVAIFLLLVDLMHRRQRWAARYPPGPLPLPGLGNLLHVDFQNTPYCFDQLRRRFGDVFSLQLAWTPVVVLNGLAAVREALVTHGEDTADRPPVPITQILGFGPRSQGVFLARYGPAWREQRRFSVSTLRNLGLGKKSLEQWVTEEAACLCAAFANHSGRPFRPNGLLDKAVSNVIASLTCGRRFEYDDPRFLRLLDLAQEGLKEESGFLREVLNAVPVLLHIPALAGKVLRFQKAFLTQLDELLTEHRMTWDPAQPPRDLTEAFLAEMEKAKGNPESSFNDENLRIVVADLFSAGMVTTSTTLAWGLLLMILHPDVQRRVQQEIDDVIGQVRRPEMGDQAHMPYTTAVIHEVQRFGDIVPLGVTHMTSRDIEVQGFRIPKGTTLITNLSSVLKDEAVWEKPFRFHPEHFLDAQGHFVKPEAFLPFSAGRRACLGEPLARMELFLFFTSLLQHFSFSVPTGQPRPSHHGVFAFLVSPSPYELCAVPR

This assay addresses Cytochrome P450 2D6 (Homo sapiens) (UniProt P10635). Briefly: Cytochrome P450 family 2 subfamily D member 6 (CYP2D6) small molecule antagonists: luciferase biochemical (cell-free) qHTS assay (AID 1645840). Also: nearly all actives have a fitted effect of over 55% in size. The note with it: P450-Glo CYP2D6 enzyme, luciferin luminescence, 1 h; series mostly up to 57.4 µM; activity change, negative = inhibition: at the top concentration. As to the method:
National Center for Advancing Translational Sciences [NCATS] Assay Overview: Cytochrome P450 (CYP) enzymes are membrane-bound hemeproteins that play a key role in metabolism of drugs and xenobiotics. Assaying the effect of chemicals on CYP isozymes is useful to minimize the adverse drug reactions and toxicities in drug development process. Chemical compounds were tested for their effect on CYP enzyme activities by using P450-Glo (TM) screening systems (Promega Corporation, Madison, WI). These systems provide a luminescent method containing proluciferin substrates and are converted to luciferin products by CYP isozymes. The luciferin products formed are detected with a luciferin detection reagent, and the amount of light produced is proportional to CYP activity. P450-Glo (TM) CYP2D6 screening system (Catalog. No. V9890) was used to detect the compounds that interfere in CYP2D6 activity.
Assay Protocol Summary: Two ul of enzyme-substrate mix was dispensed into medium binding white/solid 1536-well plates (Greiner Bio-One North America Inc., Monroe, NC) using a Flying Reagent Dispenser (FRD, Aurora Discovery, San Diego, CA). […] The assay plates were incubated at room temperature for 10 min. Then 2 ul of NADPH regeneration solution was added to each well of the assay plates using an FRD and incubated at room temperature for 1 h. The reaction was stopped by adding 4 ul of detection reagent using an FRD and after 20 min incubation at room temperature, the luminescence signal was measured using a ViewLux plate reader (Perkin Elmer, Shelton, CT). Data were expressed as relative luminescence units.
A general note: Quantitative high-throughput screening tests each substance at several concentrations.
For the compound `Cc1ccc(NC(=O)Cn2c(=O)n(CCC(=O)NCc3ccc4c(c3)OCO4)c(=O)c3sccc32)c(C)c1`, the Potency is 1.69 µM (active).
Turning to `CCNC(=O)N1CCN(C(=O)c2cnc3cc(OC)ccc3c2N2CCC(C)(C#N)CC2)CC1`, the “activity change, negative = inhibition” value was -25.8%.
For the compound `COc1ccc(-n2nc3c(N4CCCC(C(=O)NCc5ccc(C)cc5)C4)nnc(C)c3c2C)cc1` (stereo not given), the Potency was 3.79 µM (active).
On the same count and under the same terms, as for `Cc1ncc(Cl)cc1NCc1ccc(C(=O)N[C@@H](CC2CCCC2)C(=O)NC2CC2)s1`, the figure is 15.1 µM (active); as for `CC1(C#N)CCN(c2c(C(=O)N3CCC(C(=O)C4CC4)CC3)cnc3c(F)cc(F)cc23)CC1`, 16.9 µM (active).
As for `Cc1cccn2c(=O)cc(CSc3nnc(NC(=O)COc4ccccc4)s3)nc12`, the “activity change, negative = inhibition” value was 7.32%.
For `COc1ccc2c(CNCCc3ccccc3OC)c(C(=O)O)n(Cc3ccc(F)cc3Cl)c2c1`, the Potency was 12 µM (active).
`Cc1cccc(NC(c2ccccc2C)c2ccc3ccc(C)nc3c2O)n1` (stereo not given): the “activity change, negative = inhibition” value was 9.39%.
Take `Cc1cc(-c2nc(CN3CCC(C(=O)NCCCN4C[C@H](C)C[C@H](C)C4)CC3)co2)ccc1F`: the Potency was 0.952 µM (active).
Regarding `Cc1ccc(Cn2ccnc2SCC(=O)Nc2nc3ccccc3s2)cc1`, the Potency was 10.7 µM (active).
In the case of `Cc1cc2c(F)c(Oc3ncnn4cc(OC[C@@H](C)OC(=O)[C@H](C)N)c(C)c34)ccc2[nH]1`, the Potency was 10.7 µM (active).
Same read-out and setting: as for `CC(=O)c1ccc(NC(=O)C2CCN(c3nnc(C)c4c(C)n(-c5ccccc5)nc34)CC2)cc1`, the figure is 12 µM (active).
For the compound `COc1ccc(C(=O)Oc2ccc(C(c3c(C)[nH][nH]c3=O)c3c(C)[nH][nH]c3=O)cc2)cc1`, the “activity change, negative = inhibition” value was 6.78%.
The same measure, in the same setting: the value for `COC(=O)c1cc(S(C)(=O)=O)ccc1OC` was 6.83%.
Same read-out and setting: the value for `COc1ccc(-c2nc3n(n2)C(c2ccc(OC)c(OC)c2)C(C(=O)Nc2cccnc2)=C(C)N3)cc1` (stereo not given) was -1.79%; that for `Cc1ccc([S+](=O)([O-])NC2(c3ccccc3)CCCCC2)cc1` was 0.891%.
As to `Cc1cncn1CCc1nc2c3ccccc3nc(SCC(=O)Nc3cccc(Cl)c3)n2n1`, the Potency was 0.674 µM (active).
Same read-out and setting: as for `Cc1oc(-c2cccc(Cl)c2)nc1Cn1c(SCc2ccccc2F)nc2ccncc21`, the figure is 4.77 µM (active); as for `CCOC(=O)N1CCc2c(sc3c2c(=O)n(Cc2ccccc2)c(=O)n3CC(=O)Nc2ccc(F)cc2)C1`, 1.51 µM (active).
On the same count and under the same terms, the value for `COc1ccc(CCNc2nc(SCc3cccc(F)c3)nc3ccccc23)cc1OC` was 0.301 µM (active).
For `COCCOc1nc(N)c2[nH]c(=O)n(Cc3ccc(C(=O)O)cc3)c2n1`, the “activity change, negative = inhibition” value is 3.25%.
Same read-out and setting: the value for `CC1(C#N)CCN(c2c(C(=O)N3CCC(S(C)(=O)=O)CC3)cnc3cc(F)c(F)cc23)CC1` was -2.18%.
As for `Cc1ccc(CSC2=Nc3ccccc3C3=NC(CC(=O)NCc4cccs4)C(=O)N23)cc1` (stereo not given), the Potency is 6.74 µM (active).
In the case of `C[C@H]1[C@@H](OC(=O)CCC(=O)O)O[C@@H]2O[C@]3(C)CC[C@H]4[C@H](C)CC[C@@H]1[C@@]24OO3`, the “activity change, negative = inhibition” value is 7.64%.
In the case of `NC(=O)c1ccc(Cc2c(-c3cccc(-c4ccccc4)c3)[nH]n(-c3nc(C(=O)O)cs3)c2=O)cc1`, the Potency was 23.9 µM (active).
As to `C=Cc1ccc(Cn2c(SCC(=O)N3CCN(c4ccc(F)cc4)CC3)nc3ccccc32)cc1`, the “activity change, negative = inhibition” value is -7.65%.
As to `CC(C)c1ccc(Nc2c(-c3ccccn3)nc3ccccn23)cc1`, the Potency was 26.8 µM (active).
Turning to `COc1ccc(CC(=O)Nc2c(C(=O)N3CCN(c4ccccc4F)CC3)oc3ccccc23)cc1OC`, the “activity change, negative = inhibition” value is -21.6%.
For `O=C(O)c1ccc(Cc2c(-c3cccc(-c4ccccc4)c3)[nH]n(-c3nc(C(=O)O)cs3)c2=O)cc1`, the Potency was 9.52 µM (active).
The same measure, in the same setting: as for `CCc1ccc(-n2c(SCc3ccccc3C)nc3[nH]ncc3c2=O)cc1`, the figure is 9.52 µM (active).
`CCOc1ccc(CNC(=O)Cn2c(=O)c3cccn3c3ccc(F)cc32)cc1`: the “activity change, negative = inhibition” value is 10.6%.
Turning to `CC1(C)CC1C(=O)NC(=CCCCCSCC(N)C(=O)O)C(=O)O` (stereo not given), the “activity change, negative = inhibition” value was 7.33%.
For the compound `CC(=O)Nc1ccc(C)cc1-c1nc2ccccc2n(CC(=O)Nc2cc(Cl)ccc2C)c1=O`, the Potency was 0.338 µM (active).
Consider `CC(C)[C@H]1CC[C@H](C)C[C@H]1O`, for which the “activity change, negative = inhibition” value was -1.4%.
With `CC(C)c1ccc(-n2ncc3c(=O)n(CC(=O)Nc4cc(F)ccc4Cl)cnc32)cc1`, the “activity change, negative = inhibition” value was 0.984%.
Turning to `Cc1ccc(NC(=O)CSc2nc3ccccc3c3nc(CCn4cncc4C)nn23)cc1F`, the Potency was 3.79 µM (active).
With `Cc1cccn2c(=O)c(/C=C(\C#N)c3nc4ccccc4s3)c(Oc3ccc(F)cc3)nc12`, the “activity change, negative = inhibition” value is 7.79%.
For `COc1ccccc1Cn1cc(C(=O)c2ccc(Cl)cc2)c(=O)c2cc3c(cc21)OCCO3`, the Potency is 2.68 µM (active).
As to `C[C@H](O[C@H]1OCCN(Cc2n[nH]c(=O)[nH]2)[C@H]1c1ccc(F)cc1)c1cc(C(F)(F)F)cc(C(F)(F)F)c1`, the Potency is 10.7 µM (active).
Same read-out and setting: the value for `CN(C)S(=O)(=O)n1cc(/C=C(\NC(=O)c2ccccc2)C(=O)NCCCn2ccnc2)c2ccccc21` was 0.0535 µM (active).
